Screening results: PubChem, National Center for Advancing Translational Sciences (NCATS)
In the library only some 2.4% were active in any assay of this set; here they are far more common.
Pol kappa inh – qHTS for Inhibitors of Polymerase Kappa; Potency, µM (doses to about 107 µM), without a hit: top-dose activity, negative = inhibition, most hits filed as inhibitors; DNA polymerase kappa (Homo sapiens), Q9UBT6; actives 0.53% (n = 400,000); purified Pol kappa, fluorescent DNA synthesis assay, 10 min; also: % is scaled to controls: 0 for no effect and ±100 for the full control effect
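Kinetic fluorescence screen: compound preincubated 15 min RT with 10 nM enzyme; 50 nM substrate (final) initiates; reads at 0/10 min.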
Pol eta inh – qHTS for Inhibitors of Polymerase Eta. recombinant Pol eta, fluorescent DNA replication assay. actives 1.2% (n = 390,000). Potency, µM (doses to about 114 µM), for inactives: top-dose activity change, negative = inhibition, usual class: inhibitors; also: % is scaled to controls: 0 for no effect and ±100 for the full control effect
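Pol eta at 10 nM preincubated with compounds 15 min at room temperature; reaction started with fluorescent substrate (50 nM final) and read kinetically at 0 and 10 min.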
POLB inh – qHTS Assay for Inhibitors of DNA Polymerase Beta; P06746; actives 1.3% (n = 340,000); AID 485314, 2010; Pol beta primer extension/strand displacement, fluorescence kinetic; Potency, µM (series often up to 114 µM), inactives show top-dose activity change, negative = inhibition, most hits filed as inhibitors; also: % is scaled to controls: 0 for no effect and ±100 for the full control effect
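Preincubation: enzyme (10 nM) with compound, 15 min, RT. Reaction: substrate added to 50 nM final. Reads: 0 and 10 min. Analysis: normalized, Hill fit.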
Pol iota inh – qHTS for Inhibitors of Polymerase Iota; DNA polymerase iota (Homo sapiens), Q9UNA4; Pol iota fluorescent replication assay, 10 min; Potency, µM (doses to about 115 µM), inactives show at the top dose activity, negative = inhibition, hits mostly inhibitors; actives 1% (n = 390,000)
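Fluorescent replication assay read twice, at 0 min and 10 min after adding 50 nM (final) substrate. Enzyme (10 nM) and compounds were first incubated 15 min at room temperature; enzyme-free buffer wells were negative controls.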
FEN1 inhibitor – qHTS Assay for the Inhibitors of Human Flap endonuclease 1 (FEN1) | P39748 | Recombinant FEN1 flap cleavage, fluorescence, 15 min | Potency, µM (series often up to 114 µM), for the others: top-dose activity change, negative = inhibition, most hits filed as inhibitors | actives 0.35% (n = 390,000) | AID 588795, 2011; also: % is scaled to controls: 0 for no effect and ±100 for the full control effect; nearly all actives have a fitted effect of over 65% in size
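FEN1 at 10 nM preincubated with compounds 15 min at room temperature, then flap DNA substrate added at 50 nM final. Signal read at 0 and 15 min; concentration-response fitted with four-parameter Hill equation.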
WRN inhibitor – qHTS for Inhibitors of WRN Helicase. actives 0.46% (n = 360,000). Potency, µM (top dose mostly 114 µM), for inactives: at the highest dose activity change, negative = inhibition, usual class: inhibitors. AID 651768, 2012. WRN helicase unwinding, fluorescent forked duplex, kinetic. Bifunctional 3'-5' exonuclease/ATP-dependent helicase WRN (Homo sapiens), Q14191; also: % is scaled to controls: 0 for no effect and ±100 for the full control effect; nearly all actives have a fitted effect of over 55% in size
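Kinetic red-fluorescence monitoring (525/598 nm) tracks WRN helicase activity after 100 nM fluorophore-quencher forked duplex and 2 mM ATP are added to 20 nM enzyme pretreated 15 min at room temperature with compound.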
Numbers without * were called inactive; ! = not active in a repeat; [ ] = dose if it differs, or a comment. Calls follow the shape of the dose curve; as a rule, active = well fitted curve in the direction sought with a large enough effect; inconclusive = small, poorly fitted or top-dose-only effect, or another doubt; inactive = no such curve, though single readings can be large; an effect the other way counts as inactive or inconclusive. Potency is read from the fitted curve at half-maximal effect.

`CN=C1SC(CC(=O)NCCc2ccc(OC)c(OC)c2)C(=O)N1C` (configuration not stated) gave Pol kappa inh inconclusive, Pol eta inh 56µM*!, POLB inh 1%, Pol iota inh inconclusive, FEN1 inhibitor -1% and WRN inhibitor 3%.
For COc1ccccc1CN(Cc1c(Cl)cccc1Cl)S(=O)(=O)c1ccc(Br)cc1 the results were Pol kappa inh -1%[60.1 µM], Pol eta inh 5%, POLB inh 86%, Pol iota inh 12% and FEN1 inhibitor -1%.
For CC(/C=N/NC(=O)c1ccc(CN2c3cccc4cccc(c34)S2(=O)=O)cc1)c1ccccc1 (configuration not stated) the results were Pol kappa inh -6%, Pol eta inh inconclusive, POLB inh 6%[57.1 µM], Pol iota inh -6%, FEN1 inhibitor 7% and WRN inhibitor -29%.
For COc1c(C)cccc1C(=O)Nc1ccc(Cl)c(-c2nc3cc(C)ccc3o2)c1 the results were Pol kappa inh 5%, Pol eta inh -14%, POLB inh 5%, Pol iota inh -14% and FEN1 inhibitor -4%.
`N#C/C(=C(/O)COC(=O)c1ccc(Cl)c(S(=O)(=O)N2CCOCC2)c1)c1nc2ccccc2[nH]1` gave Pol kappa inh 4%, Pol eta inh -13%, POLB inh 4%, Pol iota inh 67%, FEN1 inhibitor -1% and WRN inhibitor 8%.
Screening O=c1cc(CN2CCN(S(=O)(=O)c3ccc4c(c3)OCCO4)CC2)c2ccc(O)cc2o1 returned Pol kappa inh inconclusive, Pol eta inh inconclusive, POLB inh 35µM*, Pol iota inh 35µM*, FEN1 inhibitor -9% and WRN inhibitor -20%.
Screening Cc1cc([N+](=O)[O-])c2[nH]c(C(=O)N/N=C/c3ccccc3C(=O)O)c(-c3ccccc3)c2c1 returned Pol kappa inh -7%, Pol eta inh 45µM*, POLB inh 28µM*, Pol iota inh 21%, FEN1 inhibitor inconclusive and WRN inhibitor inconclusive.
CC1CCC(C(C)C)C(P(=O)(c2ccccc2)c2ccccc2)C1 (configuration not stated) was read as Pol kappa inh 17%[60.1 µM].
CC(=O)NC1=NN(C(C)=O)C(C)(c2ccccc2)S1 (configuration not stated) was read as Pol kappa inh -8%[60.1 µM], Pol eta inh -2%, POLB inh 7.1µM*, Pol iota inh 7%, FEN1 inhibitor -3% and WRN inhibitor -7%.
COC/C=C/C1=CC2=CC(=O)C(C)(OC(=O)c3cnc4ccccc4n3)C(=O)C2=CN1c1ccccc1 (configuration not stated) was read as Pol kappa inh 79µM*, Pol eta inh 25µM*, POLB inh inconclusive, Pol iota inh inconclusive, FEN1 inhibitor -12% and WRN inhibitor -19%[57.1 µM].
`CC(C)(C)c1ccc(OCCSc2nc(-c3cccs3)nc3cc(=O)[nH]n23)cc1` gave Pol kappa inh inconclusive, Pol eta inh inconclusive, POLB inh 32µM*, Pol iota inh 25% and FEN1 inhibitor -21%.
O=C(COC(=O)c1ccc(F)cc1F)Nc1cccnc1Cl was read as Pol kappa inh 0%, Pol eta inh -5%, Pol iota inh 1%, FEN1 inhibitor 19% and WRN inhibitor -1%.
For c1ccc(-c2nn3c(Cn4nnc5ccccc54)nnc3s2)cc1 the results were Pol kappa inh 5%[60.1 µM], Pol eta inh -13%, POLB inh -3%, Pol iota inh -17%, FEN1 inhibitor 10% and WRN inhibitor 156%.
For O=C(COC(=O)c1ccccc1OCc1cccc(Br)c1)Nc1ccc(Br)cc1 the results were Pol kappa inh -1%, Pol iota inh -9% and FEN1 inhibitor -17%.
Oc1ccc(/C=C/c2ccnc3ccccc23)cc1 was read as Pol kappa inh -10%, Pol eta inh -16%, POLB inh 5%, Pol iota inh 90%, FEN1 inhibitor 2% and WRN inhibitor 6%.
`O=C1CCc2cc(-c3csc(-c4ccc(O)cc4)n3)ccc2N1` gave Pol kappa inh inconclusive, Pol iota inh 17% and FEN1 inhibitor -19%.
Screening C/C(=N\NC(=O)c1cccc(N/N=C(\C)c2ccco2)c1)c1ccco1 returned Pol kappa inh 89µM*, Pol eta inh 22µM*, POLB inh -1%, Pol iota inh 45µM*, FEN1 inhibitor -20% and WRN inhibitor -7%[11.6 µM].
`O=C(CCCc1c[nH]c2ccccc12)NCCc1c[nH]c2ccccc12` gave Pol kappa inh -6%, Pol eta inh 89µM*, POLB inh -2%, Pol iota inh 29%, FEN1 inhibitor -14% and WRN inhibitor -2%.
`CCn1c(=O)c2cc(C(=O)N3CCN(c4cccc(OC)c4)CC3)sc2c2ccccc21` gave Pol kappa inh -8%, Pol eta inh -18%, POLB inh 1%, Pol iota inh 9% and FEN1 inhibitor -9%.
COc1ccc(C(=O)COC(=O)c2cccnc2Cl)c(OC)c1 was read as Pol kappa inh inconclusive, Pol eta inh 50µM*, POLB inh 13µM*, Pol iota inh 40µM*, FEN1 inhibitor -6% and WRN inhibitor -10%[57.1 µM].
Screening C#CCOCCOCCOCCNc1nc(N2CCN(C(=O)CCCCCCCCCCNC(=O)Cn3cc(CCCCCN)nn3)CC2)nc(N2CCN(C(=O)CCCCCCCCCCNC(=O)[C@H]([C@@H](C)CC)n3cc(CCCCN=C(N)N)nn3)CC2)n1 returned Pol kappa inh 19%, Pol eta inh 79µM*, Pol iota inh inconclusive, FEN1 inhibitor 20µM* and WRN inhibitor 32µM*.
For CCOc1ccc(C(=O)OCC(=O)NCc2ccco2)cc1OCC the results were Pol kappa inh inconclusive, Pol eta inh inconclusive, POLB inh 20µM*, Pol iota inh inconclusive, FEN1 inhibitor -10% and WRN inhibitor inconclusive.
`Cc1nc2c(-c3ccccc3)c(C)nn2c(C)c1CCC(=O)NCc1ccc(Cl)cc1` gave Pol kappa inh -6%, Pol eta inh -24%, POLB inh 3%, Pol iota inh 25% and FEN1 inhibitor 11%.
For Cc1cc(C)c2nc(N3CCCN(C(=O)c4ccco4)CC3)c(C#N)cc2c1 the results were Pol kappa inh -20%, Pol eta inh inconclusive, POLB inh 40µM*, Pol iota inh -11%, FEN1 inhibitor -21% and WRN inhibitor -32%.
Screening CCOCCSc1c(C)cnc2c1c(=O)n(C)c(=O)n2C returned Pol kappa inh -7%[60.1 µM], Pol eta inh -5%, POLB inh 6%, Pol iota inh 31% and FEN1 inhibitor -3%.
Screening CCCOc1ccc(C2C(C(=O)c3ccc(C)o3)=C(O)C(=O)N2Cc2ccco2)cc1 (configuration not stated) returned Pol kappa inh -12%, Pol eta inh -24%, POLB inh 40µM*, Pol iota inh inconclusive, FEN1 inhibitor -11% and WRN inhibitor -6%.
`O=C(NCc1ccco1)c1ccc(S(=O)(=O)N2CCCCC2)cc1` gave Pol kappa inh -7%, Pol eta inh -4%, POLB inh 3%, Pol iota inh -12%, FEN1 inhibitor -14% and WRN inhibitor -10%.
